Source: PubChem
697 NFkB inh – inhibitors of the PMA/ionomycin-induced NF-kB reporter in 697 B cells. 697 B-cell NF-kB luciferase reporter, 16 h. inhibition, % at 4 µM. 330,000 compounds, 0.33% hits; in the data active means inhibition above about 35%
Gli-Sufu block – blocks Gli-Sufu signaling in a luciferase reporter; Sufu-KO-LIGHT fibroblasts, Gli luciferase reporter luminescence; inhibition, % at 5 µM; 340,000 compounds, 0.74% hits;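 active means inhibition above about 55%, limit read from the data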;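 further: 0% = DMSO-treated cells and 100% = wells with medium but no cells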
TAG inh – inhibitors of triacylglycerol accumulation. H9c2 cells, Nile Red lipid (TAG) fluorescence; cells loaded with 200 µM oleic acid. inhibition, % at 12.5 µM. 230,000 compounds, 0.66% hits. AID 651582;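 active means pattern-corrected inhibition of lipid staining of at least 50% with the nuclear-stain viability signal not falling by more than 50%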;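 further: 0% = DMSO wells and 100% = triacsin C control wells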
Cardio protect – myocardial damage modulation in H9c2 cells. H9c2 cardiomyocytes, H2O2 injury protection, ATPLite, 2 h. protection from H2O2 cell death, % at 20 µM. 360,000 compounds, 0.63% hits;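 active means compounds giving at least 50% protection of heart cells from peroxide-induced death in the single-dose screen, raw or plate-pattern-corrected value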;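 further: 0% = DMSO wells with peroxide and 100% = DMSO wells without peroxide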
NR2F2 inh – blocks human COUP-TFII nuclear receptor; P24468; HEK293T NGFI-A luciferase reporter, luminescence; inhibition, % at 8.6 µM; 370,000 compounds, 0.7% hits; AID 686940;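 active means inhibition above a per-plate cutoff, mean inhibition of test wells between control levels plus 3 SD, cut at about 38% in these data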;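 further: cells cotransfected with COUP-TFII expression vector driving the NGFI-A reporter; 0% = median of COUP-TF2 test wells and 100% = reporter-only cells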
Target sequence (P24468 whole entry, looked up): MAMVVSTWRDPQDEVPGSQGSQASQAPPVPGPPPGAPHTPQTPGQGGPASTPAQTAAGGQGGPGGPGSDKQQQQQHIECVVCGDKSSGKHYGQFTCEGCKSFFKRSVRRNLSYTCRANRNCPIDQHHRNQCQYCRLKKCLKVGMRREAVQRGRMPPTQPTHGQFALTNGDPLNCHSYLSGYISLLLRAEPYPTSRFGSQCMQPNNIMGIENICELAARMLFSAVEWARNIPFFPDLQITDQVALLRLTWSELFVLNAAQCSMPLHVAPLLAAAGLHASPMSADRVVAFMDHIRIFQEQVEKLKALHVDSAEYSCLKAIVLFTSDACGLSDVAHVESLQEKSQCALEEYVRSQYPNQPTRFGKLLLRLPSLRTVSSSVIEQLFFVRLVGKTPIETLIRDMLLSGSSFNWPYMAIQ
Jurkat NFkB inh – inhibitors of the PMA/ionomycin-induced NF-kB reporter in Jurkat cells; PMA/ionomycin-induced NF-kB luciferase reporter, luminescence; inhibition, % at 4 µM; 330,000 compounds, 0.53% hits; in the data active means inhibition above about 50%
Jurkat NFkB conf – inhibitors of the PMA/ionomycin-induced NF-kB reporter in Jurkat cells, retest | AID 435020 | shares compounds with Jurkat NFkB inh | Jurkat NF-kB luciferase, 16 h | 2,700 compounds, 27% hits | inhibition, % at 4 µM;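 active means inhibition reaching about 45% at 4 µM in either replicate, limit read from the data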;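 further: plate controls were PMA/ionomycin stimulated DMSO wells for no effect and unstimulated DMSO wells for full effect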
* = called active by the depositor; nt = no result given. Most compounds without a hit are left out; they make up all but 2.6% or so of the library.

SMILES	697 NFkB inh	Gli-Sufu block	TAG inh	Cardio protect	NR2F2 inh	Jurkat NFkB inh	Jurkat NFkB conf
CCC(=O)NC(=S)Nc1ccc(-c2nc3ccc(C)cc3s2)cc1	-138	-117	nt	-10	-21	-115	nt
C=CCn1c(SCc2cc(C(C)=O)ccc2OCC)nc2ccccc2c1=O	7	14	nt	2	-5	58*	36
O=C(CNc1cccc2ccccc12)N/N=C/c1ccc[nH]1	8	25	0	-2	-1	59*	-3
COc1ccccc1CCn1cnc(-c2ccccc2F)c1CC(C)C	nt	nt	nt	nt	33	nt	nt
CSc1ccc(/C=N/NC(=O)CNc2cccc3ccccc23)cc1	23	-6	nt	-7	-2	0	nt
O=[N+]([O-])c1ccc(N2CCN(Cc3ccc(Br)o3)CC2)cc1	15	40	-15	-7	12	52*	6
COc1ccccc1/C=C/C(=O)Nc1ccc2c(c1)OCCO2	-190	-41	nt	-6	-80	-29	nt
COc1ccccc1N1CCN(C(=O)C2c3ccccc3Oc3ccccc32)CC1	-29	5	57*	14	-10	55*	45
O=C(NCc1cccs1)C1CCN(S(=O)(=O)c2ccc([N+](=O)[O-])cc2)CC1	nt	nt	nt	nt	-2	nt	nt
Oc1ccc(/C=N/Nc2cccc3cccnc23)c(O)c1	-197	14	nt	21	-57	-55	nt
COc1ccc([C@H]2OC(=O)C[C@H]2C(=O)N2CCCC2)cc1OC	nt	nt	nt	nt	3	nt	nt
O=C(NCc1cccs1)C1CCN(c2ccc(S(=O)(=O)N3CCOCC3)cc2Cl)CC1	-75	27	nt	-8	11	76*	54*
COc1ccccc1C(=O)N1CCN(c2cccc(C(F)(F)F)c2)CC1	-49	7	-4	-5	6	66*	29
CCOC(=O)N1CCN(C(=O)C2CCCN(Cc3nc(-c4ccc(Cl)cc4)oc3C)C2)CC1 (stereo not drawn)	-12	9	1	-29	73*	59*	55*
CCOC(=O)N/N=C/c1c(C)nn(-c2cccc(C(F)(F)F)c2)c1Cl	-44	19	nt	-8	4	51*	46
C[C@@H]1CNCCN1c1ccc(N2CCS(=O)(=O)CC2)c(C#N)c1	nt	nt	nt	nt	-8	nt	nt
C=C(C)COc1ccc(-c2n[nH]c(C)c2-c2ccc(OC)c(OC)c2)c(O)c1	-13	-7	56*	0	-18	67*	50*
NC1=NC[C@H](Cc2ccccc2)N1CCCCC1CCCCC1	-42	58*	-19	-22	-14	3	nt
O=C(NCCN1CCC(Cc2ccccc2)CC1)C1CCCN(S(=O)(=O)c2ccc(Cl)s2)C1 (stereo not drawn)	nt	nt	nt	nt	25	nt	nt
CN(C)C(=O)c1ccc(NC(=O)c2cccc(S(=O)(=O)N3CCCCCC3)c2)cc1	-6	-3	-1	-9	6	-4	nt
COC(=O)[C@]12C[C@H](CC(=O)NCc3cccs3)C(=O)N(Cc3ccco3)C1=C[C@H](C(C)C)O[C@@H]2C1CC1	nt	nt	nt	nt	12	nt	nt
Clc1ccc(CN=C2Nc3ccccc3CS2)cc1	-122	-113	-13	-7	-35	-102	nt
COc1ccccc1NC(=S)OC1CCC12CCC(c1ccccc1)CC2 (stereo not drawn)	nt	nt	nt	nt	2	nt	nt
O=C(Cc1ccc(Cl)cc1)NCCc1c[nH]c2ccccc12	nt	10	-16	-4	11	nt	nt
COc1ccc([C@H]2CC(=O)C=C(c3c(OC)cccc3OC)C2)cc1	-59	6	nt	-5	1	57*	51*
SMILES	697 NFkB inh	Gli-Sufu block	TAG inh	Cardio protect	NR2F2 inh	Jurkat NFkB inh	Jurkat NFkB conf
NNC(=O)[C@@H]1C[C@@H]1c1ccccc1	3	-5	nt	-1	-31	4	nt
COc1cccc(OC)c1C(=O)NCc1ccco1	nt	nt	3	-2	-13	nt	nt
O=C(Nc1cccc(F)c1)c1cc(S(=O)(=O)NCCC2=CCCCC2)ccc1F	-9	37	nt	-23	35	8	nt
Cc1ccc([C@H](C)NC(=O)C2=C(N)N(S(=O)(=O)c3ccc(C)cc3)C(C(=O)c3ccccc3)C2c2ccccc2Cl)cc1 (stereo partly drawn)	nt	nt	nt	nt	-13	nt	nt
O=C(Nc1nc(-c2ccccn2)cs1)c1ccc(Cl)s1	-98	76*	54*	31	2	65*	44
CC(C)[C@H](N)C(=O)N[C@H](C(=O)N1CCC2CCN(S(=O)(=O)c3ccccc3)CC21)C(C)C (stereo partly drawn)	nt	nt	nt	nt	-2	nt	nt
COc1ccc(/C=N/NC(=O)c2[nH]c3ccc(Br)cc3c2-c2ccccc2)cc1	-154	39	27	-4	-61	84*	61*
COc1ccc(-n2cccc2/C=C2/NC(=O)N(c3cccc(Cl)c3)C2=O)cc1	-87	-7	nt	-2	-4	-83	nt
CCCCc1c(-c2ccccc2OC)ncn1Cc1ccccc1C	nt	nt	nt	nt	12	nt	nt
CCC(=O)c1ccc(OCC(=O)Nc2ccccc2N2CCOCC2)cc1	-5	4	-13	-10	14	-16	nt
Cc1ccn(-c2ccc(NC(=O)c3cccs3)cc2)n1	-44	-68	nt	-17	-56	-156	-88
Cc1cccc(NC(=O)Nc2c(-c3ccc(C(F)(F)F)cc3)nc3ncccn23)c1	nt	nt	nt	nt	-29	nt	nt
COc1ccc(CCN2C(=O)C3C4C=CC(C3C2=O)C2C(=O)N(CCc3ccc(OC)c(OC)c3)C(=O)C42)cc1OC (stereo not drawn)	21	8	nt	5	nt	59*	56*
Cc1cccn2cc(-c3cc4ccccc4oc3=O)nc12	-205	-75	-6	-8	-24	-152	-81
c1nc(NCC2CCCCO2)c2cc(-c3ccc4c(c3)OCO4)ccc2n1 (stereo not drawn)	nt	nt	nt	nt	0	nt	nt
O=S1(=O)Nc2c(ccc3cccnc23)-c2ccccc21	-82	82*	nt	44	nt	69*	54*
CCOC(=O)C1CCCN(CC(O)COc2ccccc2C(C)=O)C1 (stereo not drawn)	9	6	nt	5	6	-8	nt
COc1ccc(NC(=O)C(=O)NCCC2CCCCN2S(=O)(=O)c2cccs2)cc1 (stereo not drawn)	-27	2	47	1	14	61*	35
Cc1ccc(S(=O)(=O)N(C)C)cc1NC(=O)COC(=O)c1n[nH]c(=O)c2ccccc12	13	4	-4	11	4	3	nt
Cc1sc2nc(SCC(=O)NCc3cccs3)[nH]c(=O)c2c1C	-33	-12	12	17	4	-3	nt
Cc1ccc(O)c(NC(=O)CSc2ccc(Cl)cc2)c1	-12	21	2	-12	-11	69*	35
Oc1ccccc1N=Nc1nc(-c2ccccc2)c(-c2ccccc2)[nH]1	-17	93*	-4	-11	-9	58*	76*
N#Cc1ccccc1Cn1cc(/C=N/Nc2ccc([N+](=O)[O-])cn2)c2ccccc21	-15	12	-10	-6	-4	67*	-6
C[C@@H]1CC=C[C@H]2[C@H]1C(=O)N(Cc1ccccc1)[C@H]2c1ccc(-c2ccc(N(C)C)cc2)cc1F	27	-2	6	-12	0	-2	nt
CCOc1ccc(-c2nnc(-c3ccccc3)n2-c2ccccc2)cc1	-61	-7	10	1	-20	-6	nt
Cc1cccc(N2C(=O)/C(=C/c3cccnc3)SC2=S)c1	-30	44	-6	2	-5	-9	nt
